About 4,200 (1.3%) of roughly 330,000 compounds were called active. Where a call stands in place of a potency, no number is given. Not shown: some 6% with an inconclusive outcome. The call rests on the fitted dose curve; in most records, active means well fitted activation curve with a large enough effect; inconclusive means small, poorly fitted or top-dose-only effect; inactive means no such curve, though single readings can be large or run the other way. The full list was thinned out, with actives kept by preference.
Potency means the concentration at half of the fitted maximal effect.

This test is described as follows: qHTS screen for small molecules that induce genotoxicity in human embryonic kidney (HEK293T) cells expressing luciferase-tagged ELG1. Further: nearly all actives have a fitted effect of over 60% in size. Particulars: HEK293T ELG1-luciferase reporter, luminescence, 16 h; series mostly up to 46 µM. The essentials: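 Step 1: seed 2,000 HEK293T ELG1-luciferase cells per well. Step 2: add compound or DMSO, incubate 16 hr at 37 °C. Step 3: ONE-Glo, 30 min at room temperature, read luminescence.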
On the technique in general: qHTS replaces the single test concentration by a dilution series.
Take `c1ccc(Nc2nc(-c3ccncc3)cs2)nc1`: the Potency is 1.46 µM (active).
As for `Cc1noc(C)c1C(=O)Nc1ccccn1`, the entry is “inactive”; as for `Cc1onc(-c2c(F)cccc2Cl)c1C(=O)OCC(=O)N1C(C)CCCC1C` (stereo not given), “inactive”.
As to `O=C(Nc1nc2ccccc2s1)c1ccc2c(c1)OCO2`, the Potency was 0.58 µM (active).
Next, `COc1ccc2nc(NC(=O)c3ccc(Br)s3)sc2c1`: 2.82 µM (active); `O=C(Nc1cc(S(=O)(=O)Nc2ccc(Cl)cc2)ccc1O)c1ccc(F)cc1F`: “inactive”.
Next, `CC(C)Sc1ncnc2c1cnn2-c1ccccc1`: 8.2 µM (active).
Consider `CC(C)C(=O)NCc1cc(-c2ccc(Cl)cc2)no1`, for which the Potency result was “inactive”.
As for `Cc1nc(NC(=O)c2ccc3c(c2)OCCO3)ccc1Br`, the entry is “inactive”; as for `CC1CN(C(=S)SCC(=O)c2ccccc2)CC(C)O1` (stereo not given), “inactive”.
As for `Oc1ccc(/C=N/Nc2ccc(C(F)(F)F)cn2)cc1O`, the figure is 20.6 µM (active); as for `O=C(CN1C(=O)NC2(CCOc3ccccc32)C1=O)Nc1cccc([N+](=O)[O-])c1` (stereo not given), “inactive”; as for `O=C(COc1cccnc1[N+](=O)[O-])Nc1ccc(Cl)cc1F`, “inactive”.
Next, `O=C(Nc1cccc(S(=O)(=O)Nc2ccc(Cl)cc2)c1)c1ccc2c(c1)OCCO2`: “inactive”.
With `Cc1ccc(-c2cc(C(=O)N3CCc4ccccc4C3)no2)cc1`, the Potency entry was “inactive”.
For the compound `C=CCC[C@H](Cc1ccc(F)cc1)C(=O)OC[C@@H](NC(=O)[C@@H](CC=C)CC(=O)N[C@H](CO)Cc1ccccc1)C(C)(C)C`, the Potency result was “inactive”.
As for `COC(=O)c1ccc(NC(=O)c2ccco2)cc1`, the figure is 20.6 µM (active); as for `O=C(CCCOc1ccccc1)NNC(=O)c1ccc(Cl)cc1`, “inactive”; as for `Cc1cccc(NC(=O)CN2C(=O)c3ccccc3C2=O)c1C`, “inactive”.
Regarding `Cn1nnnc1SCC(=O)Nc1cccc(S(=O)(=O)N2CCCCC2)c1`, the Potency entry was “inactive”.
Next, `O=C(CN1C(=O)c2cccc3cccc1c23)Nc1ccccc1`: “inactive”.
Next, `COC(=O)[C@]1(Cc2ccccc2)N[C@H](CN(C)S(=O)(=O)c2ccc(OC(F)(F)F)cc2)[C@@H]2C(=O)N(C)C(=O)[C@@H]21`: “inactive”; `COc1ccc(OCC(=O)Nc2nnc(-c3ccco3)s2)cc1`: “inactive”; `CC(C)Cn1c(SCC(=O)Nc2ccc(Cl)cc2F)nc(O)cc1=O`: “inactive”.
Next, `Cc1ccnc(NC(=O)CCNS(=O)(=O)c2ccc(C)c(C)c2)c1`: 1.64 µM (active).
On to `COc1ccccc1OCC(=O)OCc1cc(-c2ccco2)on1`, for which the Potency entry is “inactive”.
Next, `O=C(Nc1ccc(C(=O)O)c(O)c1)c1ccccc1`: “inactive”; `CC[C@]12c3[nH]c4cc(CCC(=O)N(C)C)ccc4c3CCN1C(=O)[C@@H](CC(=O)NCCCN(C)C)C[C@@H]2C(=O)N1CCN(C(=O)c2ccco2)CC1`: “inactive”; `CCC(CO)Oc1cc(NC(=O)c2cccc3ccccc23)c2ncn(C(C)C)c2c1` (stereo not given): “inactive”.
As for `Cc1ccc(-n2c(C)cc(C(=O)CN3C(=O)C(=O)N(C4CCCC4)C3=O)c2C)cc1`, the entry is “inactive”; as for `CC1(C)C(c2cccs2)=[N+]([O-])C2(CCCCC2=O)N1O` (stereo not given), “inactive”; as for `O=C(CSC(=S)N1CCOCC1)c1cc(Br)cc(Br)c1O`, “inactive”.
Next, `COc1ccc(NC(=S)N2CCc3cc(OC)c(OC)cc3C2)cc1`: “inactive”; `O=C1CN(C(=O)COC(=O)/C=C/c2ccc(F)cc2)c2ccccc2N1`: “inactive”.
For `NC(=O)COC(=O)/C=C/c1ccc2ccccc2n1`, the Potency entry was “inactive”.
As to `CCN(C(=O)COC(=O)CCC(=O)c1cccs1)C1CCCCC1`, the Potency result is “inactive”.
As for `COc1ccc(CNC(=O)C[C@H]2C[C@H](C(=O)N3CCOCC3)[C@@]3(C)c4[nH]c5cc(CCC(=O)N(C)C)ccc5c4CCN3C2=O)cc1OC`, the entry is “inactive”.
As for `CC(=O)Nc1ccc(S(=O)(=O)NCC(=O)OCC(=O)c2ccc[nH]2)cc1`, the entry is “inactive”.
As for `COc1cc2ccccc2cc1C(=O)Nc1ccncc1`, the figure is 16.4 µM (active); as for `COC(=O)[C@]1(Cc2ccccc2)N[C@H](CN(C)S(=O)(=O)c2ccc(F)cc2)[C@@H]2C(=O)N(Cc3ccccc3)C(=O)[C@@H]21`, “inactive”; as for `CC(OC(=O)/C=C/c1ccccc1)C(=O)Nc1ccc(C(N)=O)cc1` (stereo not given), “inactive”.
In the case of `Cc1ccc2cc(/C=N/Nc3ccc(C(=O)O)cc3)c(Cl)nc2c1`, the Potency is 18.3 µM (active).
As for `CCOc1ccc2nc(N(CCN(C)C)C(=O)c3ccc4ccccc4c3)sc2c1`, the entry is “inactive”; as for `O=C(Nc1cccc(-c2nc3ccccc3[nH]2)c1)c1ccc(C(=O)Nc2cccc(-c3nc4ccccc4[nH]3)c2)cc1`, “inactive”; as for `COc1cc(N=Cc2c(O)[nH]c3ccccc23)cc(OC)c1OC`, “inactive”.
As for `Cc1ccc(C(=O)COc2cccc(NC(=O)c3ccco3)c2)cc1`, the entry is “inactive”; as for `O=c1c2c(nc3n1CCCCC3)sc1c(O)cccc12`, 2.06 µM (active).
Next, `Cc1cc(S(=O)(=O)N2CCOCC2)ccc1OCC(=O)N1CCOCC1`: “inactive”; `CCN1C[C@@H]2[C@@H]3C(=O)N(Cc4ccccc4)C(=O)[C@@H]3[C@](Cc3ccccc3)(C(=O)OC)N2C1=NC1CCCCC1`: “inactive”.
As to `Cc1cccc(C)c1OCCN1CCOCC1`, the Potency result is “inactive”.
Next, `O=C(COc1ccc([N+](=O)[O-])cc1Cl)Nc1ccc2[nH]c(=O)[nH]c2c1`: “inactive”; `O=C(O)Cc1ccc(NC(=O)Nc2cccc3ccccc23)cc1`: “inactive”; `Cc1ccc(C)c(NC(=O)COC(=O)c2nn(C)c(=O)c3ccccc23)c1`: “inactive”.
`CCc1c(C)sc(NC(=O)c2ccc(Br)o2)c1C(=O)OC`: the Potency entry is “inactive”.
Next, `Cn1c(N)c(C(=O)COC(=O)c2ccc3ccccc3c2)c(=O)n(C)c1=O`: “inactive”.
In the case of `COC(=O)CCNc1ccc2c(c1)OCCO2`, the Potency was 9.2 µM (active).
As for `Cc1ccc(NC(=O)C2CC2)cc1S(=O)(=O)N1CCOCC1`, the entry is “inactive”.
Next, `CC(C)(C)C(=O)Nc1ccc(-c2cn3cccnc3n2)cc1`: 18.3 µM (active); `Cc1ccc(S(=O)(=O)NCCC(=O)Nc2ccc(C)c(Cl)c2)cc1C`: “inactive”; `CCCCOC(=O)Nc1nnc(CC(=O)NCc2ccccc2)s1`: “inactive”.
Next, `COc1ccc2nc(SCc3ccccc3)nc(C)c2c1`: 3.66 µM (active); `Cc1cccc(-c2noc(CCC(=O)NC3CCCC3)n2)c1`: “inactive”.
Regarding `COc1ccccc1N(CC(=O)Nc1ccc(C)cc1Cl)S(=O)(=O)c1cccs1`, the Potency entry was “inactive”.
`CC(C)C(NC(=O)c1c(F)cccc1F)C(=O)NNC(=O)c1ccccc1` (stereo not given): the Potency result was “inactive”.
As for `O=C(CSc1nc2ccccc2c(=O)n1Cc1ccc(F)cc1)NCC1CCCO1` (stereo not given), the entry is “inactive”.
